From PubChem BioAssay (EPA / NIEHS)
The source made the active and inactive calls. The calls were made as follows: active = hit-call score of the fitted dose curve at least 0.9, where 1 is the maximum; inactive = score below 0.9.

The compounds below were run on HGF (gene 3082) (assay: LTEA_HepaRG_HGF: Life Technologies and Expression Analysis (LTEA) Assay for Hepatocyte Growth Facto (HGF) using HepaRG (AID 2283505)). Settings: mRNA level, 48 h; actives raise or lower the signal.
Procedure: LTEA_HepaRG is a cell based, multiplexed-readout assay that uses HepaRG, a human liver cell line, with measurements taken at 48 hours after chemical dosing on a 96-well plate.LTEA_HepaRG_HGF is one of 102 assay component(s) measured in the LTEA HepaRG cell culture assay. It is a marker of Cell proliferation, survival, death.Data from the assay component LTEA_HepaRG_HGF was analyzed into 1 endpoint. This assay endpoint, LTEA_HepaRG_HGF, was analyzed with bidirectional fitting relative to DMSO as the negative control and baseline of activity. Using a type of inducible reporter, measures of mRNA induction for gain or loss-of-signal activity can be used to understand regulation of transcription factor activity. To generalize the intended target to other relatable targets, this assay endpoint is annotated to the growth factor intended target family, where the subfamily is hepatocyte growth factor.
A total of 1060 chemcials from the ToxCast library were tested in eight-point concentration-response experiments. Cell culture and cytotoxicity assays were conducted at Thermo Fisher Scientific's Custom Services facility (Madison, WI). A single lot of human HepaRG cells (Thermo Fisher Scientific, Frederick, MD) was used for the cell culture experiments. 96-well format collagen type I coated plates of human HepaRG cells were prepared using established methods. Briefly, cryopreserved HepaRG cells were thawed, plated at a density of approximately 100,000 cells/well in HepaRG Thaw, Plate, and General Purpose media (HPRG770, Thermo Fisher Scientific), and incubated for 48 hours. 0.5% DMSO was selected as vehicle control to balance the requisite need of DMSO in HepaRG cultures to maintain differentiation (for example, baseline metabolism, proportions of hepatocytes vs. cholangiocytes), while enabling further hepatic receptor pathway activation (for example, PXR and CAR) in response to chemical exposure. 48 hours after plating, the culture medium was replaced with HepaRG Serum-Free Incudtion Media. Cells were exposed to each test chemical in duplicate and maintained in CO2 incubators for another 48 hours. Chemical plates were thawed to room temperature and 200x concentrations of treatment groups were prepared. 8-point conentration-reponse curves were made with the highest exposure at 100 uM, followed by half-log dilutions, all in 0.5% DMSO. Each test plate contained variouse controls, induction positive controls (1mM phenobarbital), cytotoxicity positive controls ([…] aflatoxin B1), vehicle controls (0.5% DMSO), and total lysis controls (0.5% DMSO). Cell morphology images were taken using an Essen IncuCyte FLR automated microscope, with six 96-well plates imaged in about 24 minutes. Images were captured and exported and JPEG files. Spent culture media was transfered to black-well plates for the LDH assay, and remaining media was sorted at -80 C for later use. Cells were treated with RLT buffer and frozen until shipped for gene expression analysis. Total RNA was isolated from the cell suspension in 75 uL of Buffer RLT (Qiagen, Germantown, MD 20874) by Quintiles/Expression Analysis (Durham, NC) using a custom isolation procedure. Total RNA from each plate well was transferred to a preamplification plate. Fluidigm's 96.96 Dynamic ArrayTM (Fluidigm, Amsterdam, the Netherlands) technology was used for gene expression analyses by quantitative reverse transcription polymerase chain reaction (qRT-PCR, performed by Quintiles/Expression Analysis, Durham, NC)89. Standard TaqManTM Assays (Applied Biosystems/ThermoFisher Scientific, Foster City, CA) were used to assess the expression of 93 genes selected based on their selectivity and sensitivity to important hepatic receptors known to be modulated by environmental chemicals; importance in human hepatocyte functionality; and hepatotoxicity. […]
With CC(C)OC(=O)C(C)(C)Oc1ccc(C(=O)c2ccc(Cl)cc2)cc1 the outcome was “inactive”.
In the case of Cc1cc(SC2=C(O)C[C@@](CCc3ccc(N)cc3)(C(C)C)OC2=O)c(C(C)(C)C)cc1CO, the outcome is reported as “inactive”.
For CCC(C)N(C)C(=O)c1cc2ccccc2c(-c2ccccc2Cl)n1 (stereo not given), the outcome was “inactive”.
For CCCCOC(=O)CCCCC(=O)OCCCC, the outcome was “inactive”.
In the case of CC(=O)CC(c1ccccc1)c1c(O)c2ccccc2oc1=O (stereo not given), the outcome is reported as “inactive”.
With COC(=O)CCC(=O)OC the outcome was “inactive”.
With CC1=C(C)S(=O)(=O)CCS1(=O)=O the outcome was “inactive”.
CC(=O)OCC(COC(C)=O)OC(C)=O was tested, and the outcome was “inactive”.
In the case of Nc1nc(=S)c2[nH]cnc2[nH]1, the outcome is reported as “inactive”.
CCCCC(CC)CO (stereo not given) was tested, and the outcome was “inactive”.
For COC(=O)CCCC(=O)OC, the outcome was “inactive”.
O=C(O)CC(O)(CC(=O)O)C(=O)O was tested, and the outcome was “inactive”.
In the case of NC1CCCCC1, the outcome is reported as “inactive”.
With CCCC[C@H]1CN(CC2CCOCC2)C(=O)OC12CCN(C1(C)CCN(C(=O)c3c(C)ncnc3C)CC1)CC2 the outcome was “inactive”.
For COc1ccc(OC(F)(F)F)cc1CN[C@H]1CCCN[C@H]1c1ccccc1, the outcome was “inactive”.
O=C(O)c1[nH]n(-c2ccc(S(=O)(=O)O)cc2)c(=O)c1N=Nc1ccc(S(=O)(=O)O)cc1 was tested, and the outcome was “inactive”.
In the case of O=NO, the outcome is reported as “inactive”.
With CC(C)c1cccc(C(C)C)c1 the outcome was “inactive”.
With Cc1ccc(C(C)(C)C)c(O)c1 the outcome was “inactive”.
In the case of C=CCc1ccc(OC)c(OC)c1, the outcome is reported as “inactive”.
In the case of CCCCCCC(CCCCCCCCCCC(=O)OCC(COC(C)=O)OC(C)=O)OC(C)=O (stereo not given), the outcome is reported as “inactive”.
For CC(=O)S[C@H](C(=O)N[C@H]1Cc2ccccc2[C@H]2CCC[C@@H](C(=O)O)N2C1=O)C(C)C, the outcome was “inactive”.
CN(C)CCCN1c2ccccc2Sc2ccc(Cl)cc21 was tested, and the outcome was “inactive”.
For CCCCC(CC)COP(=O)(OCC(CC)CCCC)OCC(CC)CCCC (stereo not given), the outcome was “inactive”.
CCCCCCCCCCCCCCOS(=O)(=O)O was tested, and the outcome was “inactive”.
In the case of CCCC(=O)O, the outcome is reported as “inactive”.
With CCCCCCCCCCCCCCCCO the outcome was “inactive”.
With c1ccc2occc2c1 the outcome was “inactive”.
For O=C(Oc1ccccc1)c1cccc(C(=O)Oc2ccccc2)c1, the outcome was “inactive”.
CN(C)C(=O)NC1(c2ccccc2)CCN(CCC[C@]2(c3ccc(Cl)c(Cl)c3)CCCN(C(=O)c3ccccc3)C2)CC1 was tested, and the AC50 was 22.5 µM (active).
For CSc1ccc(Oc2ccc(S(N)(=O)=O)cc2CN(C)C)cc1C, the outcome was “inactive”.
With Cn1cnc2c1c(=O)[nH]c(=O)n2C the outcome was “inactive”.
With CCOCCOCCO the outcome was “inactive”.
With O=C1CCCCC1 the outcome was “inactive”.
With C/C=C/C=C/C(=O)O the outcome was “inactive”.
O=C1c2c(O)cccc2Cc2cccc(O)c21 was tested, and the outcome was “inactive”.
O=C(N[C@@H](c1ccccc1)[C@@H]1CCCCN1)c1cccc(C(F)(F)F)c1Cl was tested, and the outcome was “inactive”.
NC(=Nc1ccccc1)Nc1ccccc1 was tested, and the outcome was “inactive”.
With CCCCCCC(C=O)=Cc1ccccc1 the outcome was “inactive”.
For CCCCCCCC(=O)OC, the outcome was “inactive”.
